Screening data: PubChem, National Center for Advancing Translational Sciences (NCATS)
NPSR antagonist: neuropeptide S receptor (human) antagonism, cAMP | CHO-NPSR cells, cAMP TR-FRET, antagonist mode | Potency, µM (series often up to 38.3 µM), inactives show at the top dose activity change, negative = inhibition, usual class: inhibitors | 220,000 tested, 1% active; also: nearly all actives have a fitted effect of over 50% in size
Tau fluor cs: counter-screen for tau fibril formation inhibitors; tau K18 P301L Alexa594 fluorescence, heparin fibrillization; Potency, µM (doses to about 57.7 µM), for the others: top-dose activity change, negative = decrease; 280,000 tested, 0.93% active; AID 1463; also: nearly all actives have a fitted effect of over 55% in size
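Human tau K18 P301L (15 uM unlabeled, 0.24 uM Alexa 594-labeled) in 100 mM sodium acetate pH 7 with 20 uM heparin, 6 hr at 37 C. ThT 30 uM added, 1 hr ambient; Alexa 594 FP and total fluorescence read at 555/632 nm.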
Tau ThT inhib: tau fibrillization inhibition (ThT binding) | AID 1460 | Potency, µM (titrated, usually from 57.4 µM), for the others: top-dose activity, negative = inhibition, actives largely listed as inhibitors | 270,000 tested, 2.1% active | P10636 | recombinant tau K18 P301L (four-repeat tau fragment), heparin-induced fibrillization, ThT fluorescence; also: nearly all actives have a fitted effect of over 55% in size
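Heparin-induced (20 uM) aggregation of recombinant human K18 P301L tau, 15 uM unlabeled with 0.24 uM labeled, pH 7 acetate buffer, 6 hr at 37 C with compound. Fibrils quantified by 30 uM ThT fluorescence after 1 hr ambient incubation.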
Tau fibril FP: inhibitors of human tau fibril formation; P10636; K18 P301L tau heparin fibrillization, Alexa594 FP, 6 h; Potency, µM (series often up to 57.7 µM), for inactives: at the highest dose activity, negative = inhibition, most hits filed as inhibitors; 280,000 tested, 0.39% active; AID 1468; also: nearly all actives have a fitted effect of over 55% in size
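Compound effects on tau fibrillization are measured by Alexa 594 fluorescence polarization (ex 555, em 632 nm). K18 P301L tau is used at 15 uM with 0.24 uM labeled tracer, and 20 uM heparin induces aggregation over 6 hr at 37 C.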
HPGD inh: HPGD (human) dehydrogenase inhibition | 150,000 tested, 4.3% active | AID 894 | Potency, µM, for inactives: at the highest dose activity change, negative = inhibition, actives largely listed as inhibitors | purified HPGD, NADH fluorescence kinetic, PGE2 substrate; active = well fitted inhibition curve with a large enough effect, not every such curve was filed as active; inconclusive = small, poorly fitted or top-dose-only effect, or another doubt; inactive = no such curve, though single readings can be large or run the other way
Target sequence (P15428 whole entry, looked up): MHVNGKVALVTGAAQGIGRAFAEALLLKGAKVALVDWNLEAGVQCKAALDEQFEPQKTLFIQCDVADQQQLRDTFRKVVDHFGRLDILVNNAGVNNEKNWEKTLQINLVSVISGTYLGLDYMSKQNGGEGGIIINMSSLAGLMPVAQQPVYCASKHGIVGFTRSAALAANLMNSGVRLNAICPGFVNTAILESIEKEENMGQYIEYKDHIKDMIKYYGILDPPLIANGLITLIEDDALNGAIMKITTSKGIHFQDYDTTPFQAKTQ
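20 nM HPGD preincubated 15 min at room temperature with compound in 50 mM Tris-HCl pH 8, 0.01% Tween 20. Started with 1 mM NAD+ and 30 uM prostaglandin E2; NADH fluorescence (360/450 nm) read 5 times over 30-s intervals, last minus first.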
ALDH1A1 inh: blocks purified human ALDH1A1 activity. AID 1030. P00352. Potency, µM (top dose mostly 75.3 µM), inactives show top-dose activity, negative = inhibition, usual class: inhibitors. Purified ALDH1A1, NADH fluorescence, propionaldehyde substrate. 220,000 tested, 7.3% active; active = well fitted inhibition curve with a large enough effect, not every such curve was filed as active; inconclusive = small, poorly fitted or top-dose-only effect, or another doubt; inactive = no such curve, though single readings can be large or run the other way;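 also: plate controls were no enzyme wells and a reference inhibitor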
Target sequence (P00352 whole entry, looked up): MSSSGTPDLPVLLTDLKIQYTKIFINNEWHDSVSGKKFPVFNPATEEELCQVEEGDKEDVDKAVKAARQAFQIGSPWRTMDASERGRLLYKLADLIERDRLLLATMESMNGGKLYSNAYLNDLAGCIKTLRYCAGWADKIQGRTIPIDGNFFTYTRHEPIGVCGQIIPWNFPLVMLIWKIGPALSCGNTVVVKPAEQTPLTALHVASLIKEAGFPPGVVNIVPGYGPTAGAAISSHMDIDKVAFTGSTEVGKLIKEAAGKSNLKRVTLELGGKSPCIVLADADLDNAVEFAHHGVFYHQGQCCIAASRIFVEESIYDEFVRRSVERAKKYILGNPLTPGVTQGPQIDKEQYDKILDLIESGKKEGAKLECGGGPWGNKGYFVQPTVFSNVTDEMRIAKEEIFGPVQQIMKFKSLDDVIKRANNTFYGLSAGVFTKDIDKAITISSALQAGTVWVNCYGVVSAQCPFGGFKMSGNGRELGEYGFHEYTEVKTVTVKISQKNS
* marks the source's active call; other numbers are inactive results; ? = inconclusive; · = no result given; [ ] = remark or other dose. An excerpt weighted towards active compounds, which were near 9.5% of everything screened. Unless noted, calls follow the shape of the dose curve; as a rule, active = well fitted curve in the direction sought with a large enough effect; inconclusive = small, poorly fitted or top-dose-only effect, or another doubt; inactive = no such curve, though single readings can be large; an effect the other way counts as inactive or inconclusive. Unless noted, % is scaled to controls: 0 for no effect and ±100 for the full control effect; potency is read from the fitted curve at half-maximal effect.

SMILES	NPSR antagonist	Tau fluor cs	Tau ThT inhib	Tau fibril FP	HPGD inh	ALDH1A1 inh
CCOC(=O)CSc1nnc(CNc2ccc(Cl)cc2)n1-c1ccccc1	-28.6%[46.1 µM]	-3.9%	-6.1%	7.6%	-11.4%	10µM*
COC(=O)CSc1c(-c2ccccc2)c2cc(Cl)ccc2[nH]c1=O	-19.7%[46.1 µM]	-18.3%	-6.7%	-13.5%	-9.9%	?
NC(=O)C1=C[C@H](c2ccc(Br)cc2)C[C@H](OCc2ccc(CO)cc2)O1	32.0%	-5.3%	-8.0%	-1.4%	·	?
O=C(N/N=C/c1ccc(O)c2ncccc12)c1cccc(Br)c1	12.0%	?	6.31µM*	13.7%	·	6.2%
Cc1csc2nc(COc3ccc(NC(=O)COc4ccccc4F)cc3)cc(=O)n12	·	2.0%	-11.7%	1.9%	·	·
O=C(c1ccco1)N1CCN(C(c2ccccc2Cl)c2nnnn2Cc2ccco2)CC1 (stereo unspecified)	?	3.5%	-5.0%	2.8%	-5.9%	11.2µM*
CCC(=O)N(CC(=O)Nc1sc(C)c(C)c1C(N)=O)Cc1ccc(F)cc1	7.7%	7.9%	5.1%	-3.3%	·	·
O=C(CCc1nc(-c2ccccc2F)no1)NCCc1ccccc1Cl	-13.3%[46.1 µM]	-10.5%	-0.2%	4.5%	-6.3%	?
COC(=O)CC1C2(C)CC34OC5(C)O[C@@]6(C7/C(=C(/OC)C(C)C)C(=O)OC(c8ccoc8)[C@@]7(C)C(OC(=O)C(C)C)C(OC)[C@]6(O5)[C@@]13C)C(OC)[C@]4(OC)C2OC(C)=O (stereo partly specified)	·	-12.7%	?	-0.8%	-8.8%	3.3%
CC1Cn2c(COc3ccccc3)nnc2S1 (stereo unspecified)	6.2%[46.1 µM]	4.4%	0.7%	-2.8%	-10.2%	7.8%
O=C(Cn1c(=O)nc(-c2ccccc2)c2ccccc21)NCCc1ccc(Cl)cc1	·	-5.6%	-3.3%	-5.7%	·	·
COc1ccc(-c2csc(NC(=O)CSc3nnc(Nc4ccccc4C)s3)n2)cc1	1.1%	-12.5%	-0.5%	?	·	25.1µM*
Cc1cc(-c2nn3c(-c4ccccc4)nnc3s2)c2ccccc2n1	-23.0%[46.1 µM]	-12.6%	?	16.8%	14.1µM*	8.91µM*
O=C1C2=C(S[C@@H]3O[C@H](CO)[C@@H](O)[C@H](O)[C@H]3O2)C(=O)c2ccccc21	·	-14.7%	?	?	?	1.41µM*
O=C(N/N=C/C=C/c1ccc([N+](=O)[O-])cc1)c1cccs1	-5.9%[46.1 µM]	-26.2%	?	4.8%	15.8µM*	-11.9%
Cc1c(-c2ccccc2)c(=O)oc2c(CN3CCN(C)CC3)c(O)ccc12	·	-8.2%	-6.8%	-5.3%	·	·
COc1ccc(C(CNC(=O)c2ccc(S(=O)(=O)N(C)C)cc2)N2CCCC2)cc1 (stereo unspecified)	-4.3%	1.0%	-4.7%	11.6%	·	4.47µM*
COc1ccc2c(c1)/C(=N/OC(=O)c1cccs1)CCC2	-22.2%	-17.3%	-20.7%	-10.7%	·	-5.0%
CCCCN(C)CCNC(=O)c1ccc2c(=O)n(CCc3ccccc3)c(=O)[nH]c2c1	·	-26.1%	-6.8%	-9.8%	·	·
O=C(c1cccc(C(F)(F)F)c1)C1CCCN(C(=O)CCCn2cncn2)C1 (stereo unspecified)	-3.4%	2.0%	-1.6%	7.4%	·	0.7%
CCCn1c(-c2ccc(F)cc2)nc2c(NCC(C)(C)CN(C)C)nc(C)nc21	·	-3.8%	0.0%	-1.4%	?	?
O=C(Nc1ccc(Br)c2ccccc12)c1ccc2ccccc2c1O	?	17.8µM*[quencher]	17.8µM*	?	·	?
COc1ccc2c(CNC3CCCC3)c(C(=O)O)n(Cc3ccccc3C)c2c1	·	-6.5%	-2.9%	3.6%	·	·
CCCc1[nH]nc2c1C(c1ccc(O)cc1OCC)C(C#N)=C(N)O2 (stereo unspecified)	5.0%[46.1 µM]	-19.2%	?	-8.3%	-5.0%	17.8µM*
O=C(NCc1ccco1)C(c1ccccc1)N(Cc1cccnc1)C(=O)Cn1nnc2ccccc21 (stereo unspecified)	-5.0%[46.1 µM]	4.4%	-1.1%	0.2%	-2.5%	0.6%
SMILES	NPSR antagonist	Tau fluor cs	Tau ThT inhib	Tau fibril FP	HPGD inh	ALDH1A1 inh
CCOc1cccc(N2C(=O)CC(n3cnc4ccccc43)C2=O)c1 (stereo unspecified)	-2.9%[46.1 µM]	1.3%	-5.8%	-4.0%	-8.9%	-10.5%
O=[N+]([O-])c1ccc(/C=N/NC(=S)Nc2ccccc2)o1	-48.4%	-6.7%	-3.0%	2.7%	25.1µM*	2.4%
COc1cc(-c2nc(Cc3c(F)cccc3Cl)no2)cc(OC)c1OC	?	15.8µM*[quencher]	?	-13.5%	-5.7%	-1.4%
CCOC(=O)c1cnc2ccc(C)cc2c1Nc1ccc(N(CC)CC)cc1	·	?	12.6µM*	?	·	·
Cc1nc2ccccc2nc(C)c1=NO	-8.0%[46.1 µM]	-27.9%	?	?	-23.9%	22.4µM*
O=C(Cn1cccc1)NCc1cccs1	8.6%[46.1 µM]	-4.5%	-6.3%	-4.1%	20µM*	7.2%
O/N=C/c1ccc(-c2cc(Cl)ccc2Cl)o1	12.2%	7.3%	-1.7%	5.1%	4.47µM*	2.3%
CN(C)C(=S)Nc1ccc2c(c1)OCO2	5.4%	-10.6%	?	-13.4%	·	10µM*
CC1CCN(S(=O)(=O)c2ccc3c(c2)oc(=O)n3CC(=O)N2c3ccccc3CC2C)CC1 (stereo unspecified)	-13.4%[46.1 µM]	-16.6%	0.8%	2.9%	-8.8%	5.1%
COc1ccc(C(=O)/C=C/c2cccs2)c(OC(=O)c2cccc([N+](=O)[O-])c2)c1	5.9%[46.1 µM]	?	3.98µM*	9.4%	-15.6%	-12.6%
Nn1c(SCc2csc(-c3ccccc3)n2)nnc1-c1cccs1	-12.9%[46.1 µM]	-2.6%	?	-14.0%	?	?
CCOc1ccccc1N1C(=O)CC(Sc2n[nH]c(-c3ccccc3)n2)C1=O (stereo unspecified)	17.3%	-11.3%	?	-5.4%	·	11.2µM*
O=C(Nc1ccccc1)/C(=C/c1ccccc1)c1ccccc1	-20.0%[46.1 µM]	?	-21.1%	20µM*	?	?
CC(C)(C)NC(=O)c1cccc2c1C(=O)c1ccccc1-2	23.2%	-27.7%	?	-0.1%	·	·
Cc1nc(-c2ccccc2)c(-c2ccccc2)[nH]1	3.4%	-10.8%	-5.7%	3.2%	?	-16.6%
Oc1ccc(-c2csc(Nc3ncccn3)n2)cc1O	-10.2%	?	11.2µM*	18.0%	·	?
CO[C@@H]1/C=C\CC(=O)N[C@@H](C)C(=O)OC[C@H](NS(=O)(=O)c2ccc(C)cc2)[C@H](C)/C=C\CC(=O)OC[C@H]1C	·	-4.2%[11.6 µM]	-2.6%[11.5 µM]	0.1%[11.6 µM]	·	3.5%[13.5 µM]
CCc1cccc(NC(=O)CSc2nncn3c2cc2sccc23)c1	·	-7.3%	1.6%	-14.9%	·	·
CCOC(=O)c1ccc(N2C(=O)CC(SCC(=O)Nc3ccc(S(N)(=O)=O)cc3)C2=O)cc1 (stereo unspecified)	20.6%	-3.8%	?	-9.4%	·	1.58µM*
CCOC(=O)c1cc(-c2ccccc2)nn1-c1ccccn1	-17.6%[46.1 µM]	2.3%	-2.7%	4.0%	-19.8%	12.6µM*
CC(=O)Nc1ccc(NC(=O)CCNS(=O)(=O)c2cccc3nsnc23)cc1	9.6%	-0.1%	-2.0%	0.2%	·	12.6µM*
CCCCNC(=O)CCn1nc(-c2ccccc2)ccc1=O	7.9%[46.1 µM]	2.4%	3.4%	-1.3%	-6.7%	6.5%
O=C(Cn1nc(-c2ccccc2Cl)ccc1=O)Nc1ccc(Br)cc1	26.7%	?	-16.1%	?	·	7.94µM*
